From PubChem BioAssay (EPA / NIEHS)
Results filed as inconclusive are left out. Activity calls are given as the source filed them. How the source made its calls: active means hit-call score of the fitted dose curve at least 0.9, where 1 is the maximum; inconclusive means response in the unintended direction; inactive means score below 0.9.

molecular target: human Retinoic Acid Receptor beta (RARb), RARB (gene 5915) (UniProt P10826); assay: ATG_RARb_TRANS: Attagene TRANS-FACTORIAL HepG2 Assay for human Retinoic Acid Receptor beta (AID 2283004)
Protocol: ATG_TRANS is a cell-based, multiplexed-readout assay that uses HepG2, a human liver cell line, with measurements taken at 24 hours after chemical dosing in a 24-well plate.ATG_RARb_TRANS is one of 30 assay component(s) measured or calculated from the ATG_TRANS assay. It is designed to make measurements of mRNA induction, a form of inducible reporter, as detected with fluorescence intensity signals by Reverse transcription polymerase chain reaction (RT-PCR) and Capillary electrophoresis technology.Data from the assay component ATG_RARb_TRANS was analyzed into 1 assay endpoint. This assay endpoint, ATG_RARb_TRANS, was analyzed in the positive analysis fitting direction relative to DMSO as the negative control and baseline of activity. Using a type of inducible reporter, measures of mRNA for gain-of-signal activity can be used to understand the reporter gene at the transcription factor-level as they relate to the gene RARB. Furthermore, this assay endpoint can be referred to as a primary readout, because this assay has produced multiple assay endpoints where this one serves a reporter gene function. To generalize the intended target to other relatable targets, this assay endpoint is annotated to the nuclear receptor intended target family, where the subfamily is non-steroidal.
Human liver HepG2 cells are transiently transfected with multiple reporter transcription units (MRTUs) in 6-well plates using FuGene 6 reagent (Roche; 3 ml FuGene/1 mg DNA). The MRTU constructs are regulated by a cis-regulating element (promoter). […] A major difference between the CIS and TRANS system is that in CIS activities of endogenous TFs are measured, whereas the TRANS assay evaluates changes in activities of exogenous, chimeric NR-Gal4 proteins. […] At the end of 24 hour incubation, total RNA was isolated using TriZol reagent (Invitrogen). The isolated RNA is then reverse-transcribed using oligo(dT) primer and Mo-MLV reverse transcriptase (Invitrogen) with DNAse I (Ambion) treatment for 30 min. The one-tenth of the produced cDNA was amplified by PCR using Taq DNA polymerase (Invitrogen) and two reporter sequence-specific primers. The PCR products were fluorescently labeled by primer extension with 6-arboxyfluorescein (6-FAM) 5'-labeled reporter sequence-specific primer (2 min at 95 C, 20 s at 68 C and 10 min at 72 C) and these products were digested with 5U of HpaI (New England Biolabs) for 2h at 37 C. The fragments were purified using Qiaquick PCR columns (Qiagen), analyzed on an ABI 3130xL genetic analyzer (Applied Biosystems) with peak positions identified by using a set of X-rhodamine (ROX)-labeled MapMarker1000 molecular weight standards (BioVentures). The raw capillary electrophoresis data was processed using Attagraph software (Attagene).

Sequence of human Retinoic Acid Receptor beta (RARb), RARB (gene 5915) (P10826 whole entry, looked up): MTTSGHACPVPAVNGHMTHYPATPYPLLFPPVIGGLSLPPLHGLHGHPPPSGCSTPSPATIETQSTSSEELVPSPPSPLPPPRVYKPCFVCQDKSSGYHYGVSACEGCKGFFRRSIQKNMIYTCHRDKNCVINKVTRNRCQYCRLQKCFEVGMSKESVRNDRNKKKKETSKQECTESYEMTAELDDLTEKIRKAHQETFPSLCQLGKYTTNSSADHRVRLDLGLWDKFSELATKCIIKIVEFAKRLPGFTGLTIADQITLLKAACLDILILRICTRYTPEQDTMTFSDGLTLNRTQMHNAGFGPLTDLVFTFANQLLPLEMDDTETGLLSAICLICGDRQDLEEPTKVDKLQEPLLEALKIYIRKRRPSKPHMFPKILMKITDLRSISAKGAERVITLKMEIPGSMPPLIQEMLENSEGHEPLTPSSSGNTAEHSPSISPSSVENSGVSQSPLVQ

outcome, inactive:
CCC(C)CCCC(C)(C)O (stereo not drawn)
CC(C)=CCC[C@](C)(O)[C@@H]1CC=C(C)CC1
CCCCCC(CO)CCC (stereo not drawn)
OCCOc1cccc(OCCO)c1
O=S(=O)(O)c1cccc2c(S(=O)(=O)O)cccc12
Fc1c(F)c(F)c(Br)c(F)c1F
CC1CC(OC(=O)c2ccccc2O)CC(C)(C)C1 (stereo not drawn)
CC(C)=CCCC(C)=CCCC(C)=CCO
C=O
CCCC[n+]1ccccc1
C=CC(=O)OCCOCCOCC
CC(=O)C(=O)O
C=CC[N+](C)(C)CC=C
O=C(O)CN(CCN(CC(=O)O)CC(=O)O)CCN(CC(=O)O)CC(=O)O
CCCCCCOC(=O)CCCCC
CNC[C@H](O)c1cccc(O)c1
O=C(O)CCCCCCCC(=O)O
Cc1ccc2ccccc2n1
CC1(CO)CN(c2ccccc2)NC1=O (stereo not drawn)
CCCCCOC(=O)CCC
CC1(C)CCC(C)(C)c2cc(C(=O)Nc3ccc(C(=O)O)cc3)ccc21
CC(=O)c1c(C)cc(C(C)(C)C)cc1C
CO[Si](CCCn1c(=O)n(CCC[Si](OC)(OC)OC)c(=O)n(CCC[Si](OC)(OC)OC)c1=O)(OC)OC
NCCCCCCN
CCOC(=O)c1ccccc1OC
CCCCCCCCCCCCCCCC(=O)O
O=S(=O)(O)NC1CCCCC1
COC(C)CCO (stereo not drawn)
O=C[C@H](O)[C@H](O)[C@H](O)CO
CCCCCCCCCCCCOCCO
CC(C)C[C@H]1C(=O)N2CCC[C@H]2[C@]2(O)O[C@](NC(=O)[C@@H]3C=C4c5cccc6[nH]c(Br)c(c56)C[C@H]4N(C)C3)(C(C)C)C(=O)N12
Cc1cccc(C)c1[N+](=O)[O-]
COc1cc(C=O)ccc1OC(=O)C(C)C
